Measured values taken from PubChem BioAssay (EPA / NIEHS).
Active and inactive are the calls of the source. How the source made its calls: active means hit-call score of the fitted dose curve at least 0.9, where 1 is the maximum; inactive means score below 0.9.

How the values were obtained:
Conditions in all cases: mRNA level, 48 h; actives raise or lower the signal
[1] = read-out: Cyclin D1 (CCND1), CCND1 (gene 595); assay: LTEA_HepaRG_CCND1: Life Technologies and Expression Analysis (LTEA) Assay for Cyclin D1 (CCND1) using HepaRG (AID 2283451);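 on AC50: differentiated human HepaRG liver cells in serum-free induction medium; TaqMan qRT-PCR transcript level normalised to ACTB GAPDH and POLR2A housekeeping genes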
Procedure, shortened: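 qRT-PCR (Fluidigm 96.96 array) read-out of transcript level, housekeeping-normalized (ACTB/GAPDH/POLR2A). HepaRG cells, 48 h chemical exposure, 8-point half-log series from 100 uM, 0.5% DMSO vehicle; gain or loss relative to DMSO baseline.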

[2] = read-out: catalase (CAT), CAT (gene 847); assay: LTEA_HepaRG_CAT: Life Technologies and Expression Analysis (LTEA) Assay for catalase (CAT) using HepaRG (AID 2283452)
Procedure, shortened: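 HepaRG cells in serum-free induction medium, 0.5% DMSO vehicle, exposed 48 h in duplicate over 8 half-log concentrations from 100 uM. CAT mRNA measured by qRT-PCR, normalized to ACTB, GAPDH, POLR2A; bidirectional fit versus DMSO.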

[3] = read-out: Cytochrome P450 (CYP1A1), CYP1A1 (gene 1543); assay: LTEA_HepaRG_CYP1A1: Life Technologies and Expression Analysis (LTEA) Assay for Cytochrome P450 (CYP1A1) using HepaRG (AID 2283454)
Procedure, shortened: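 qRT-PCR read-out: CYP1A1 transcript normalized to three housekeeping genes, fitted bidirectionally against 0.5% DMSO vehicle baseline. Human HepaRG cells, 48 h chemical exposure, 8-point half-log series topping at 100 uM.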

[4] = read-out: CFLAR gene, CFLAR (gene 8837); assay: LTEA_HepaRG_CFLAR: Life Technologies and Expression Analysis (LTEA) Assay for CFLAR gene using HepaRG (AID 2283455)
Procedure, shortened: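 qRT-PCR read-out (Fluidigm/TaqMan) of CFLAR mRNA, normalized to three housekeeping genes, in differentiated human HepaRG cells after 48 h chemical exposure; 8-point half-log series from 100 uM in 0.5% DMSO; bidirectional curve fitting versus DMSO.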

[5] = read-out: Forkhead box O1 (FOXO1), FOXO1 (gene 2308); assay: LTEA_HepaRG_FOXO1: Life Technologies and Expression Analysis (LTEA) Assay for Forkhead box O1 (FOXO1) using HepaRG (AID 2283456)
Procedure, shortened: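 HepaRG, 48 h exposure, 8-pt half-log series from 100 uM in 0.5% DMSO, duplicates; Fluidigm qRT-PCR mRNA, housekeeping-normalised; bidirectional fit vs DMSO baseline.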

[6] = read-out: growth arrest and DNA damage 45 (GADD45A), GADD45A (gene 1647); assay: LTEA_HepaRG_GADD45A: Life Technologies and Expression Analysis (LTEA) Assay for growth arrest and DNA damage 45 (GADD45A) using HepaRG (AID 2283458)
Procedure, shortened: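 Transcript induction or loss, quantified by TaqMan qRT-PCR against three housekeeping genes, is the read-out. HepaRG cells received chemicals for 48 h across eight half-log concentrations from 100 uM in 0.5% DMSO; gain and loss fitted relative to DMSO.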

[7] = read-out: Forkhead box O3 (FOXO3), FOXO3 (gene 2309); assay: LTEA_HepaRG_FOXO3: Life Technologies and Expression Analysis (LTEA) Assay for Forkhead box O3 (FOXO3) using HepaRG (AID 2283459)
Procedure, shortened: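 qRT-PCR readout of FOXO3 transcript, normalized to three housekeeping genes (ACTB, GAPDH, POLR2A); gain or loss fitted against 0.5% DMSO vehicle. HepaRG cells, 48 h chemical exposure, 8-point half-log series, top 100 uM.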

[8] = read-out: ABC Transporter (ABCB1), ABCB1 (gene 5243); assay: LTEA_HepaRG_ABCB1: Life Technologies and Expression Analysis (LTEA) Assay for ABC Transporter (ABCB1) using HepaRG (AID 2283460)
Procedure, shortened: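 HepaRG, 48 h exposure, 8-pt half-log series from 100 uM, 0.5% DMSO vehicle, duplicates. Readout: ABCB1 transcript by Fluidigm TaqMan qRT-PCR, housekeeping-normalized; bidirectional curve fit vs DMSO baseline.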

[9] = read-out: flavin-containing dimethylaniline monooxygenases 3 (FMO3), FMO3 (gene 2328); assay: LTEA_HepaRG_FMO3: Life Technologies and Expression Analysis (LTEA) Assay for flavin-containing dimethylaniline monooxygenases 3 (FMO3) using HepaRG (AID 2283453);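 on AC50: differentiated human HepaRG liver cells in serum-free induction medium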
Procedure, shortened: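 FMO3 transcript quantified by TaqMan qRT-PCR against three housekeeping genes after 48 h chemical exposure of HepaRG cells. Eight-point half-log series, top 100 uM, 0.5% DMSO vehicle; phenobarbital 1mM induction control; up- or down-regulation fitted.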

Measured: AC50

OC(c1ccc(Cl)cc1)(c1ccc(Cl)cc1)C(Cl)(Cl)Cl
active: [2] 71.2 µM | [3] 11.9 µM | [5] 79.5 µM
not listed: [9]
inactive: all other assays above

CN=C=S
inactive: all assays above

Cc1cnc(C2=NC(C)(C(C)C)C(=O)N2)c(C(=O)O)c1 (stereo unspecified)
active: [3] 71.2 µM
inactive: all other assays above

CCOc1nc(F)cc2nc(S(=O)(=O)Nc3c(Cl)cccc3Cl)nn12
inactive: all assays above

CC(C)C1(C)N=C(c2ncccc2C(=O)O)NC1=O (stereo unspecified)
inactive: all assays above

CC(C)NC(=O)N1CC(=O)N(c2cc(Cl)cc(Cl)c2)C1=O
inactive: [5] | [6]
active: [1] 23.8 µM | [2] 13.3 µM | [9] 17 µM | [3] 5.2 µM | [4] 20.2 µM | [7] 7.56 µM | [8] 3.58 µM

CC(C)Nc1nc(Cl)nc(NC(C)C)n1
active: [2] 16.8 µM | [3] 41.2 µM | [8] 19.8 µM
inactive: all other assays above

CCN(CC)c1nc(C)cc(OP(=S)(OC)OC)n1
active: [3] 31.1 µM
inactive: all other assays above

COC(=O)NC(=S)Nc1ccccc1NC(=S)NC(=O)OC
active: [3] 39.2 µM | [8] 17.4 µM
inactive: all other assays above

CSC(=O)c1c(C(F)F)nc(C(F)(F)F)c(C(=O)SC)c1CC(C)C
active: [9] 86.8 µM | [3] 17.1 µM
inactive: all other assays above

Cc1cc(C)nc(Nc2ccccc2)n1
active: [3] 1.2 µM
inactive: all other assays above

CC1(C)C(C(=O)OC(C#N)c2cccc(Oc3ccccc3)c2)C1(C)C (stereo unspecified)
active: [3] 50 µM
inactive: all other assays above

N#CN=C1SCCN1Cc1ccc(Cl)nc1
inactive: all assays above

COC(=O)N(C(=O)N1CO[C@@]2(C(=O)OC)Cc3cc(Cl)ccc3C2=N1)c1ccc(OC(F)(F)F)cc1
active: [2] 40 µM | [9] 40 µM | [3] 5.08 µM | [4] 29.8 µM
inactive: all other assays above

Nc1cnn(-c2ccccc2)c(=O)c1Cl
active: [3] 71.7 µM
inactive: all other assays above

CO/N=C(/C1=NOCCO1)c1ccccc1Oc1ncnc(Oc2ccccc2Cl)c1F
inactive: [1] | [4] | [7] | [8]
active: [2] 19.7 µM | [9] 24.9 µM | [3] 33 µM | [5] 10 µM | [6] 29.6 µM

COc1cc(Cl)c(OC)cc1Cl
active: [3] 27.9 µM
inactive: all other assays above

CCCCC(C#N)(Cn1cncn1)c1ccc(Cl)cc1 (stereo unspecified)
active: [3] 27.1 µM | [8] 13.1 µM
inactive: all other assays above
